Measured values as given in paper PMC13494018.
Values without a mark were called inactive. The rule behind the calls is not given here.

Molecular target: CD276, Q5ZPR3
Sequence (Q5ZPR3 whole entry): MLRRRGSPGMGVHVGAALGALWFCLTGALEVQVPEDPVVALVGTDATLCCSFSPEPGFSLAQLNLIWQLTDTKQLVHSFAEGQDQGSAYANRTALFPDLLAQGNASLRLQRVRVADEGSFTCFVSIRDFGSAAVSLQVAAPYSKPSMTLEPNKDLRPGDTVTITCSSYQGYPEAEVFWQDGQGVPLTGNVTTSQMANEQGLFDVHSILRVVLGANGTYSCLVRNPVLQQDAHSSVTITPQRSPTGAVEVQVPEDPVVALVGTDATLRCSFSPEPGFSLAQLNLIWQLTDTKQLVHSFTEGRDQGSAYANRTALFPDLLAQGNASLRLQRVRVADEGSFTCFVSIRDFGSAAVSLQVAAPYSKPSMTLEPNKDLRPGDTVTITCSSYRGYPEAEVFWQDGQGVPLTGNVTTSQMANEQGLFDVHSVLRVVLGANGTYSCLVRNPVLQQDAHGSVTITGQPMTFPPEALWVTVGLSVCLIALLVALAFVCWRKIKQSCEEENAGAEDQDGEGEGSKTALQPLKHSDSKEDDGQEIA

Binder | binding in a display sort
design_486_d4f32670-1303-4d79-8413-1b14cb3eff50_1391_dldesign_0_cycle1_af2pred (protein) DARLKKAAELLKKHTEAVLKGPVHPEAKLATAEVAIESAQGIYKAGADDAEVKAAAKEALAAAKELKERAEKELAAAEAAAAAA | not found
design_486_d4f32670-1303-4d79-8413-1b14cb3eff50_969_dldesign_0_cycle1_af2pred (protein) AQAERDAAARKIAAAHLNHAAKVAEALAKEAKDPKVKKKLKEAAKKAKELAKEAAKGNAAEAGEKAVEAAKLLAEARRLYEEDK | not found
design_486_d4f32670-1303-4d79-8413-1b14cb3eff50_897_dldesign_0_cycle1_af2pred (protein) NPQGEAAVRYAEIAARARRLAEEARAAGREELAAEFQRIAEAARAALRRAVAANVAGEDRSEELVAEAERLERELEELERRFR | not found
design_486_d4f32670-1303-4d79-8413-1b14cb3eff50_1678_dldesign_0_cycle1_af2pred (protein) AAMEEKEQRIINAAKANLELAKIALEGAPHNPELALKVLEALARRAKELAEEAKKLGLEEAEKAAKEAAEEIKKYAKEAQALL | not found
design_486_d4f32670-1303-4d79-8413-1b14cb3eff50_394_dldesign_0_cycle1_af2pred (protein) AEANVALGKRMLEAGKKLAEETKELAKKAKKGEDKEGAKEAAKVALAFAETLELVAEGVPEIAEELKKAAKELKEAAEKALKAAKAA | not found
design_486_d4f32670-1303-4d79-8413-1b14cb3eff50_402_dldesign_0_cycle1_af2pred (protein) ADEEKVKQAKKLAEEALRLAKEDPEKAKKKLEEAAKLAAASPAALEILLSVAGELYRINPEVGKAARQAFATAATAIV | not found
design_486_d4f32670-1303-4d79-8413-1b14cb3eff50_440_dldesign_0_cycle1_af2pred (protein) AGKEIAKKMGKAVAERLAKQAPSVAEEAKKAAEAIEKGDYEEAKKEAEKALEIGKKNPKEYKVVKAGVETLKVLADAIAAS | not found
design_486_d4f32670-1303-4d79-8413-1b14cb3eff50_567_dldesign_0_cycle1_af2pred (protein) DTVVANALAAQLVLEAIGLAAAGNIEEALKKLREAAKVASPESAAVLEAAARTIAEEGLPPEEAVAVFNAALAVVQKNAIAAA | not found
design_486_d4f32670-1303-4d79-8413-1b14cb3eff50_1067_dldesign_0_cycle1_af2pred (protein) ANAAQIKAAAQAAYKSAKEIAEEALELAKEGKKEEAEKKLKGAEKLGEIAAALAAQYGAAGDPAEGAALAKDIKEYLKEAKKELEKL | not found
design_486_d4f32670-1303-4d79-8413-1b14cb3eff50_1479_dldesign_0_cycle1_af2pred (protein) AEATQLLSEAIDLAKEIEENKKKATPEVAKIYDEALEEANKAMNLAAKASVADAATAAKLIAEAKKELEKAKELYEKAKKLEKE | not found
design_486_d4f32670-1303-4d79-8413-1b14cb3eff50_300_dldesign_0_cycle1_af2pred (protein) SELDEELLERAKRLLETAKAAGAAGDKETVQQALGEAVELAAEAQRHRDVVSEETWQAIQQALNTAAQHAIAL | not found
design_486_d4f32670-1303-4d79-8413-1b14cb3eff50_1537_dldesign_0_cycle1_af2pred (protein) AAAAAAARALALAEEAAAALPPDAGARVREMVRRAVALLEAGDAGAAIQTLLDAIRYGTAAARAIDPARAATVANALTRAIVAISAAA | not found
design_486_d4f32670-1303-4d79-8413-1b14cb3eff50_845_dldesign_0_cycle1_af2pred (protein) SAAEQQLQQAKGYITLANAIARDPNPTPEQLQLAKEAAQQAIKLAEQVEKAVGEKGKEVKKQAEEALAKVQALL | not found
design_486_d4f32670-1303-4d79-8413-1b14cb3eff50_1495_dldesign_0_cycle1_af2pred (protein) AAALAAAEAKAKAYIEKVKALDPELGKKTAEAVKKGVKSTPETAAALGNEVTAAAPEEAKPYVAAAIAQAILANALS | not found
design_486_d4f32670-1303-4d79-8413-1b14cb3eff50_760_dldesign_0_cycle1_af2pred (protein) EAEEAARRARELAERARAARDAGLADPAKANEALGVALDAMRELAEIAERYPEVAEVAREAARVAAEAATALAKQAAAYYAAQRA | not found
design_486_d4f32670-1303-4d79-8413-1b14cb3eff50_1562_dldesign_0_cycle1_af2pred (protein) MEEREKVAESMKKMLDAIGEIAAAETGEEGKKMAEEAKKEVEEAAKKGLSPEEIAAVANKKAAEILKVTMAAARAK | not found
design_486_d4f32670-1303-4d79-8413-1b14cb3eff50_1336_dldesign_0_cycle1_af2pred (protein) DAAAQAKAVAEKGVELIKKADPETGKKVGELVEKGAASANAASLLLEAAQLAAEAAKKKGWTPEMRQGVHLLLLASSLAHQAAVAAA | not found
design_486_d4f32670-1303-4d79-8413-1b14cb3eff50_1569_dldesign_0_cycle1_af2pred (protein) NAQAKAFLDQGKAKMEAGKALIKEGKYEEAAAEFTRAYSYFLAAAGLARAAGDKALAAEAEKAAKEAEALAKEAKA | not found
design_486_d4f32670-1303-4d79-8413-1b14cb3eff50_1586_dldesign_0_cycle1_af2pred (protein) AEERAAAIARATLAGSLALMRTMSPEDAIRLMEVLADILLSNPLTREYGERVAELARRAREEGPAAAEEAIREGAEIGEELRAA | not found

Binder | binding in a display sort
design_486_d4f32670-1303-4d79-8413-1b14cb3eff50_1615_dldesign_0_cycle1_af2pred (protein) DGYIQLAIAYANAAANRASPEVAPKLREVAELAKKGATDPEALKKAIELAKKLAKEVPEVADLLEKAVEYLKEALKAVE | not found
design_486_d4f32670-1303-4d79-8413-1b14cb3eff50_1359_dldesign_0_cycle1_af2pred (protein) AAAAADRAFAITKATAEASMKLMETMTAESALKLGETVAAILRAMAKAYPAHAAELNALADKVEATAKAVAEAKK | not found
design_486_d4f32670-1303-4d79-8413-1b14cb3eff50_798_dldesign_0_cycle1_af2pred (protein) GVQALAAATLEAMELAKKIGANEAVRNLGAALAVAGTRHPELAPEFTKRVEELLKLAKEAAKGDKEEAAKLVAEEARKLRDAALAA | not found
design_486_d4f32670-1303-4d79-8413-1b14cb3eff50_1519_dldesign_0_cycle1_af2pred (protein) DEVAKLVDETAAAARAAVAAAARTAAAGTPEQSAALSSLMVATLQAVGDAYRALTDPAEAKAAAEKARALAEELAARTAEIQA | binds (active)
design_486_d4f32670-1303-4d79-8413-1b14cb3eff50_1679_dldesign_0_cycle1_af2pred (protein) AAAAKAKVQAAAAKALAEAKKTAAEAKTLTPEEATALLQATAADAIRQAAEYGKLDPEVAGSALVEVVKLLAEARRAVAA | not found
design_486_d4f32670-1303-4d79-8413-1b14cb3eff50_1517_dldesign_0_cycle1_af2pred (protein) AEAEKIIKEAKALAKEAKALAAQGAALDPAIAVIAAAAAAAAASAEKMVKENGEAKAEDAKKLLEVAKTLLEQAKAALEAALAAAA | not found
design_486_d4f32670-1303-4d79-8413-1b14cb3eff50_565_dldesign_0_cycle1_af2pred (protein) MTEEELIQRTADANVRQVRRVAVEEGLEAGRRQLELNVKSLESVGATEIAAEMERRAEAALAEAAAELARRAAE | not found
design_486_d4f32670-1303-4d79-8413-1b14cb3eff50_1357_dldesign_0_cycle1_af2pred (protein) GMSEELAKELAEKVTKALAAASKAAAAALANPAVAAQANALLAQAVDYALKFQEAAKKDVEEAKKEAEKAIAAANELKALAAAA | not found
design_486_d4f32670-1303-4d79-8413-1b14cb3eff50_819_dldesign_0_cycle1_af2pred (protein) SLEELRRKAVRKAQEAMATASKVAIAAKAAGDAATAAKANELLVKAQEALKEAVEGKNVEEALRRAEELLEEAKKLAKE | not found
design_486_d4f32670-1303-4d79-8413-1b14cb3eff50_721_dldesign_0_cycle1_af2pred (protein) MNLYESTLLVAEGAIQTAQQAAELATDPAIKAQAKELKERAQEIRDRVKARGTATNEEGQEAVRLLNQASKLLAQAK | not found
design_486_d4f32670-1303-4d79-8413-1b14cb3eff50_1573_dldesign_0_cycle1_af2pred (protein) SLEEAKKKAKEVTEKGKEDLATLKEIAVQAAKQGQLAGAQAALNSAKVVAKATAEEVAKLVGPEAGEKALKEGEALVKEAKKEVEKAA | not found
design_486_d4f32670-1303-4d79-8413-1b14cb3eff50_1613_dldesign_0_cycle1_af2pred (protein) AAAYKKAVAALDAVVAEAAAISEGAGLIATNIKTQGLTQGAAAKDPAEAAKIVEAALKLATDSVTKYVESSAALR | not found
design_486_d4f32670-1303-4d79-8413-1b14cb3eff50_973_dldesign_0_cycle1_af2pred (protein) DPAERAAEFRRRAEEVAAIYLAAAQANPAMAPVMAANVLATMRAWAAVWADNPAVAAAALEVGREAAARIA | not found
design_486_d4f32670-1303-4d79-8413-1b14cb3eff50_521_dldesign_0_cycle1_af2pred (protein) DAAALAARTARAIRDQAVRTVAAEEGPEAAEIARAAGEAVLAGDFEEGRRLAERVGRARAFVLSNVESIALLVEG | not found
design_486_d4f32670-1303-4d79-8413-1b14cb3eff50_1137_dldesign_0_cycle1_af2pred (protein) MEEAEEVMRRTFELAREARELRAEAERLAKLAEESGEAAPEAAAARAKAEEKVAEARRLGEEYPGAAALAEGTLAG | not found
design_486_d4f32670-1303-4d79-8413-1b14cb3eff50_1043_dldesign_0_cycle1_af2pred (protein) AAEKEAEAARLERLMQAYVAAAMAGAARVTGNEATAAAQLAKARALDPEVAGELEAAVLADPQAALAEALERARAAEERLRALREE | binds (active)
design_486_d4f32670-1303-4d79-8413-1b14cb3eff50_1473_dldesign_0_cycle1_af2pred (protein) GSMAAAAAAEAARRAALLAEAQAKMNEASKAAIEATKTDPAKAKYYNEALALYQEAAALANDGSKYEEAKEKLKEGDKLMEKV | not found
design_486_d4f32670-1303-4d79-8413-1b14cb3eff50_788_dldesign_0_cycle1_af2pred (protein) MREEAERVRRRAEEVEELAAKASPAVAAQVRARARAARTFAEAALRSPDPELAAQAVAAAEANVEAAEQLLAADA | not found
design_486_d4f32670-1303-4d79-8413-1b14cb3eff50_1561_dldesign_0_cycle1_af2pred (protein) SEVEEKAKELAEKALALVKTGTGEAEAKKLLAAAPPEVVIQAIKVAAEKAKAEGPEMAAYANKLAAAANQALLEKN | not found
